BJeLR lethal – MLPCN primary cell-based screen for lethality selective to Ras in HRASV12 cells; BJeLR (HRASV12) viability, CellTiter-Glo ATP luminescence, 48 h; inhibition, % (no concentration beside the values); 300,000 compounds, 0.17% hits; AID 1554, 2009; in the data active = inhibition above about 50%; inconclusive = no clear call, values can overlap the other calls
PfHsp40 rescue – rescue of yeast from PfHsp40 toxicity, primary screen, S. cerevisiae, ATP luminescence; S. cerevisiae expressing PfHsp40, growth rescue; AID 504582, 2011; growth rescue, % at 12.5 µM; 340,000 compounds, 0.68% hits; in the data active = growth rescue above about 28%, passing the limit was not always enough; inconclusive = no clear call, values can overlap the other calls;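 note: yeast W303a lacking pdr1 and pdr3 grown in galactose medium; growth measured after three days at 30 °C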
GDH-TPI counter – GDH-TPI coupling enzyme inhibitors, primary screen, artefact control for M. tuberculosis FBA inhibitor project, biochemical, absorbance, full deck. AID 588335, 2011. GDH-TPI coupled enzyme counterscreen, NADH absorbance. inhibition, % at 4.8 µM. 360,000 compounds, 1.2% hits; in the data active = inhibition above about 30%
PrPC surface inh – inhibitors of human cell surface prion protein PrPC, primary screen, cell-based, TR-FRET; Major prion protein (Homo sapiens), P04156; TR-FRET read-out; inhibition, % at 13.8 µM; 370,000 compounds, 0.43% hits; AID 720596, 2013; in the data active = inhibition above about 24%
PrP UTR inh – inhibition of PrP 5' UTR reporter expression. cell-based PrP 5' UTR mRNA reporter, plate reader. inhibition, % (concentration not given with the values). 340,000 compounds, 0.35% hits. AID 488862, 2010; in the data active = inhibition above about 52%
Mtb FBA inh – Mtb FBA enzyme inhibitors, primary screen, biochemical, fluorescence, strain H37Rv; Fructose-bisphosphate aldolase (Mycobacterium tuberculosis (strain ATCC 25618 / H37Rv)), …; purified M. tuberculosis FBA, fluorescence read-out; inhibition, % at 1 µM; 360,000 compounds, 2.3% hits; in the data active = inhibition above about 27%
Target sequence (P9WQA3 whole entry, looked up): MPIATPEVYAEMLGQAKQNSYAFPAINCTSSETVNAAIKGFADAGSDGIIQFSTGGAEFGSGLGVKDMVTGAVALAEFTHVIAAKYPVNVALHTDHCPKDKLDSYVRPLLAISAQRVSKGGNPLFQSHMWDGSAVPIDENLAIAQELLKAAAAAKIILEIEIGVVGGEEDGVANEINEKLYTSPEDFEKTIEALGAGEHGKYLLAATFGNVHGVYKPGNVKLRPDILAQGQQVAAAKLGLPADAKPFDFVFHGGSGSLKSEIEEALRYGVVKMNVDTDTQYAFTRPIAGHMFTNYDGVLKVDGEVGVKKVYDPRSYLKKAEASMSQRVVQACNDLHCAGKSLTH
PrP UTR cherry – prion 5' UTR mRNA inhibition, cherry-pick retest; inhibition, % at 2.5 µM; 1,100 compounds, 48% hits; shares compounds with PrP UTR inh; cell-based prion protein 5' UTR reporter, plate reader; in the data active = inhibition above about 54%; inconclusive = no clear call, values can overlap the other calls
Large screens that a line does not name were inactive (follow-up assays come after a bar, where shown). In the library only some 4.5% were active in any assay of this set; here they are far more common.

COc1cc(SC)ccc1C(=O)Nc1ccc(Cl)cn1	PrP UTR inh 60 | PrP UTR cherry 55
CC(C)Oc1ccc(C(=O)Nc2nc3ccccc3[nH]2)cc1	PrP UTR inh 61 | PrP UTR cherry 62
COCCN(C(=O)COC(=O)c1ccccc1Nc1ccccc1)c1c(N)n(Cc2ccccc2)c(=O)[nH]c1=O	PfHsp40 rescue inconclusive
CCOC(=O)c1ccc(Nc2nc(C)nc3c2nnn3Cc2ccccc2)cc1	none
COc1ccc(NC(=O)Cn2c(=O)n(CC3CCCO3)c(=O)c3cc(OC)c(OC)cc32)cc1OC (stereo not given)	PrP UTR inh 58 | PrP UTR cherry inactive
COC(=O)c1cnc(SCc2ccc([N+](=O)[O-])cc2)n1C	none (no result: PfHsp40 rescue, PrP UTR inh)
COc1ccc(OC)c(NS(=O)(=O)c2ccc(N3CCCC3=O)cc2)c1	PrP UTR inh 60 | PrP UTR cherry 90
O=C(N/N=C/c1c[nH]c2ccccc12)c1[nH]c2ccc(Br)cc2c1-c1ccccc1	PrP UTR inh 68 | PrP UTR cherry 88
CCCC#Cc1ccc(CC[C@H]2O[C@H]3CC[C@@H](CO)O[C@H]3C[C@H]2NC(=O)CN2CCOCC2)cc1	none (no result: BJeLR lethal, PfHsp40 rescue, GDH-TPI counter, PrP UTR inh, Mtb FBA inh)
O=C(Nc1ccc(OCc2ccccc2Cl)cc1)c1cccnc1	PrP UTR inh 66 | PrP UTR cherry 71
Cc1cccc(/C=C2\CCC(=C3SCCCS3)C2=O)c1	PrP UTR inh 55 | PrP UTR cherry inconclusive
Cc1ccc(-n2cccn2)c([C@@H]2C[C@H]3CN(C)C(=O)[C@]34CCCN24)c1	PrP UTR inh 67 | PrP UTR cherry inactive
CCCc1cc(=O)oc2c(CN3CCCC3)c(O)ccc12	none (no result: Mtb FBA inh)
O=C(CN1CCN(C(=O)CNC(=O)c2ccc(N3CCCC3=O)cc2)CC1)Nc1cccc(F)c1	none (no result: BJeLR lethal, PfHsp40 rescue, PrP UTR inh)
COC(=O)c1ccccc1NC(=O)C(C)c1ccc([N+](=O)[O-])cc1 (stereo not given)	PrP UTR inh 64 | PrP UTR cherry inactive
CCOC(=O)c1cccc(NC(=O)c2ccc3c(c2)OCO3)c1	none
C[C@@H]1[C@H](O)[C@@H](C)/C=C/C=C/C=C/C=C/C=C/C=C/C=C/[C@H](OC2O[C@H](C)[C@@H](O)[C@H](N)[C@@H]2O)C[C@@H]2O[C@](O)(C[C@@H](O)C[C@@H](O)[C@H](O)CC[C@@H](O)C[C@@H](O)CC(=O)O[C@H]1C)C[C@H](O)[C@H]2C(=O)O (stereo not given in full)	none (no result: BJeLR lethal, PfHsp40 rescue, GDH-TPI counter, PrP UTR inh, Mtb FBA inh)
COc1ccccc1-c1nnc(SCC(=O)NC2CCCCC2)o1	PrP UTR inh 76 | PrP UTR cherry inactive
Cc1ccc(/C=C2\SC(=S)N(CCC(=O)NCCCN3CCOCC3)C2=O)cc1	none
COc1ccc(/C=C/CN2CCN(Cc3ccccc3)C(CCO)C2)cc1 (stereo not given)	PrP UTR inh 76 | PrP UTR cherry inactive
Cc1ccc(-c2nc(=S)c3c(n2Cc2cccnc2)CC(C)(C)OC3)cc1	none
CN(Cc1ccccc1)C(=O)COC(=O)c1cncc(Br)c1	PrP UTR inh 72 (no result: BJeLR lethal) | PrP UTR cherry inactive
O=C(NCCN1CCC(n2c(=O)[nH]c3ccccc32)CC1)c1cccc(F)c1	none (no result: BJeLR lethal, PfHsp40 rescue, GDH-TPI counter, PrP UTR inh, Mtb FBA inh)
COc1ccc(CNC(=O)c2cccc(S(=O)(=O)N3CCN(C)CC3)c2)cc1	none
Cc1ccc(S(=O)(=O)N2CCOCC2)cc1C(=O)NC(=S)N1CC(C)OC(C)C1 (stereo not given)	none
C=CCNc1nc2ccccc2nc1NS(=O)(=O)c1cccs1	none
CC1CN(Cc2c(O)ccc3c2oc(=O)c2ccccc23)CC(C)O1 (stereo not given)	none
COc1ccc(/C=C/CN2CCN(Cc3ccc(F)cc3)C(CCO)C2)cc1 (stereo not given)	none
Cc1ccc(-c2cc3onc(-c4ccccc4)c3c(=O)n2C)cc1	PrP UTR inh 61 (no result: BJeLR lethal) | PrP UTR cherry inactive
CC(C)CN1C(=O)[C@]2(CC(=O)N(C)C2c2ccccc2)c2cc(-n3cc(CCc4ccccc4)nn3)ccc21 (stereo not given in full)	none (no result: BJeLR lethal, PfHsp40 rescue, GDH-TPI counter, PrP UTR inh, Mtb FBA inh)
O=C(Nc1nc2cc3c(cc2s1)OCCO3)C1=COCCO1	PrP UTR inh 92 | PrP UTR cherry 86
Cc1ccc(C(=O)NNC(=O)c2cccc(S(=O)(=O)N3CCOCC3)c2)cc1	none (no result: BJeLR lethal)
C=C1CC(Cn2cc(Br)c(=O)[nH]c2=O)(c2ccc(-c3ccccc3)cc2)OC1=O (stereo not given)	PrP UTR inh 61 (no result: BJeLR lethal) | PrP UTR cherry 72
CCN(C[C@H]1N[C@@](C)(C(=O)OC)[C@H]2C(=O)N(C)C(=O)[C@@H]12)C(=O)c1ccc(C(C)(C)C)cc1	PrP UTR inh 58 (no result: BJeLR lethal) | PrP UTR cherry inactive
O=C(C1COc2ccccc2O1)N1CCN(c2ccccc2F)CC1 (stereo not given)	none
CC(=O)n1cc(-c2ccncc2)c2ccccc21	PrP UTR inh 55 | PrP UTR cherry inactive
CN1C(c2ccccc2)CC(=NO)CC1c1ccccc1 (stereo not given)	none
Cc1ccc(C(=O)NCCc2ccccc2)cc1	PrP UTR inh 59 (no result: PrPC surface inh) | PrP UTR cherry 64
O=C(/C=C/c1ccc(Cl)cc1Cl)c1nc2ccccc2[nH]1	none
O=C(CCNS(=O)(=O)c1ccc(Br)s1)NC1CCCC1	none
S=C(NCc1ccco1)Nc1cc(-c2ccccc2)[nH]n1	PrP UTR inh 62 | PrP UTR cherry inactive
CC(=O)Nc1ccc(SCC(=O)c2cc(C)n(Cc3cccs3)c2C)cc1	PrP UTR inh 61 | PrP UTR cherry inactive
CCOC(=O)c1ccc(Nc2ncnc3ccc(C)cc23)cc1	none
CN(C)c1ccc(/C=C2\SC(=O)N(CCc3nnc(N)s3)C2=O)cc1	GDH-TPI counter 32, PrP UTR inh 56 | PrP UTR cherry 76

Screens as filed in PubChem.
